Assay results as given in PubChem BioAssay (NCATS).
Records with an inconclusive call do not appear. A number with no mark means an inactive call. Active and inactive are the calls of the source. Calls follow the shape of the dose curve; as a rule, active = well fitted cell-killing curve with a large enough effect; inconclusive = small, poorly fitted or top-dose-only effect, or effect the other way; inactive = flat fitted curve, though single readings scatter. Where a SMILES comes first, the peptide text is derived from it.

The molecules below were run on Tov112D (assay: Primary qHTS to identify gynecologic anti-cancer compounds using libraries of approved drugs and bioactive compounds (AID 1345084; also: nearly all actives have a fitted effect of over 55% in size)). Conditions: Gynecologic cancer cell panel viability, ATPlite luminescence, 48 h; series mostly up to 57.5 µM; activity change, negative = cytotoxicity: at the top concentration.
Method in brief: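 Cells, 1,000 per well, plated 16 h, then exposed 48 h at 37 C to compounds. Viability by ATPlite luminescence after 15 min at room temperature.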
% is scaled to controls: 0 for no effect and ±100 for the full control effect; potency is read from the fitted curve at half-maximal effect.

| Compound | Potency | activity change, negative = cytotoxicity |
| --- | --- | --- |
| Cc1cc2nc3ccc(=[N+](C)C)cc-3sc2cc1N | 12.6 µM (active) |  |
| O=C(O)c1cn(C2CC2)c2cc(Cl)c(F)cc2c1=O |  | 10.2% |
| Cc1ncc([N+](=O)[O-])n1C |  | -1.01% |
| CCCC(=O)O[C@]1(C(=O)CCl)[C@@H](C)C[C@H]2[C@@H]3CCC4=CC(=O)C=C[C@]4(C)[C@@]3(F)C(=O)C[C@@]21C |  | -7.45% |
| Cc1c(F)cc2c(=O)c(C(=O)O)cn3c2c1CCC3C (centres undefined) |  | 14.5% |
| CN1N=C(C(N)=O)CCC1=O |  | 7.16% |
| N#CSCC(=O)O |  | 3.56% |
| C#CC(C)(CC)OC(=O)c1ccccc1C(=O)O (centres undefined) |  | 7.81% |
| COc1cc(S(N)(=O)=O)cc(C(=O)O)c1OC |  | 3.06% |
| C=C(C)C(=O)OCC(O)CO (centres undefined) |  | -0.768% |
| CC(Oc1c(Cl)cccc1Cl)C1=NCCN1 (centres undefined) |  | -2.62% |
| CCOC(=O)C(=O)CCCCCCl |  | 2.68% |
| CCCc1ncc(C(=O)O)s1 |  | 7.94% |
| Nc1nc2ccccc2n1Cc1ccc(F)cc1 |  | -14.2% |
| CN(C)CCOC1=Cc2ccccc2Sc2ccc(Cl)cc21 |  | -0.456% |
| C[C@@H]1CCC[C@H](C)N1CCCC(O)(c1ccccc1)c1ccccn1 (some centres undefined) |  | -4.74% |
| CC(=O)N[C@@H](CO)C(=O)N[C@@H](CC(=O)O)C(=O)N[C@@H](CCCCN)C(=O)N1CCC[C@H]1C(=O)O (Ac-SDKP-OH) |  | 12.8% |
| O=C(CS(=O)Cc1ccco1)NC/C=C\COc1cc(CN2CCCCC2)ccn1 (centres undefined) |  | 2.32% |
| CCOC(=O)N1CCC(n2c(=O)[nH]c3cc(Cl)ccc32)CC1 |  | 2.53% |
| Cn1c(=O)c2c(ncn2CC(=O)O)n(C)c1=O |  | 17.5% |

| Compound | Potency | activity change, negative = cytotoxicity |
| --- | --- | --- |
| NC(=O)NS(=O)(=O)c1ccc(Cl)cc1 |  | 3.16% |
| O=C(O)C1CCC1 |  | -4.64% |
| Cc1ccc(C(C)OC(=O)C2(C)CCC(C(=O)O)C2(C)C)cc1 (centres undefined) |  | 11.9% |
| NS(=O)(=O)c1cc(C(=O)NN2C[C@H]3[C@H]4CCC(C4)[C@H]3C2)ccc1Cl |  | 16.8% |
| C/C(=C(/OCCOc1ccc(Cl)cc1)c1ccc(Cl)cc1Cl)n1ccnc1 |  | -0.992% |
| N#Cc1cc(NC(=O)C(=O)O)c(Cl)c(NC(=O)C(=O)O)c1 |  | 4.98% |
| Cc1cc(CCCOc2c(C)cc(-c3noc(C(F)(F)F)n3)cc2C)on1 |  | 0.972% |
| Cc1cc(O)c(C)c(C)c1O |  | 17.5% |
| CC(=O)/C=C/C=C1/C2CCC(C2)C1(C)C (centres undefined) |  | 0.305% |
| CO/N=C(\C(=O)O)c1csc(NC(=O)CCl)n1 |  | 4.96% |
| CCC(CN)=C(c1ccccc1)c1ccccc1 |  | -1.68% |
| CCN1CCN(c2cc(-c3ccc(F)cc3)c3c(n2)CCCCCC3)CC1 |  | -3.99% [at 25.3 µM] |
| CCOC(=O)C(=O)c1csc(NC=O)n1 |  | 1.8% |
| O=C1CC2(CCCC2)CC(=O)N1 |  | 7.52% |
| O=C(O)CCCC[P+](c1ccccc1)(c1ccccc1)c1ccccc1 |  | 0.782% |
| O=c1[nH]c(=O)n([C@H]2O[C@H](CO)[C@@H](O)[C@@H]2O)cc1/C=C\Br |  | 17.1% |
| CCS(=O)(=O)c1ccc(OC)c(C(=O)OC)c1 |  | 6.44% |
| CC(C)(C)c1ccc(C(=O)CCCCl)cc1 |  | -6.89% |
| CC(C)(Oc1ccc(Cl)cc1)C(=O)OCCCOC(=O)C(C)(C)Oc1ccc(Cl)cc1 |  | -3.71% |
